Compounds without any hit were thinned out: in the full panel of roughly 79,000, 15% have a hit. Activity calls are given as the source filed them. Cut-off read from the data, not from the text of the source: active = growth inhibition above about 70%; inactive = the rest.
Tests used:
[1] = NCI Yeast Anticancer Drug Screen. Data for the rad50 strain (AID 155);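 note: 0% = growth of vehicle-only cultures of the same strain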; settings: S. cerevisiae rad50 strain growth inhibition, hits give high values
In short: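 Readout: growth inhibition relative to vehicle-treated cultures. Compound exposure was carried out in a genetically defined yeast strain deficient in DNA damage repair.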

[2] = NCI Yeast Anticancer Drug Screen. Data for the mec2-1 strain (AID 157); settings: S. cerevisiae mec2-1 strain, hits give high values
In short: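 mec2-1 yeast strain, carrying an alteration in DNA damage repair or cell cycle control, was exposed to compounds; growth inhibition was measured relative to vehicle-treated controls.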

[3] = NCI Yeast Anticancer Drug Screen. Data for the sgs1 mgt1 strain (AID 161);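 note: 0% = growth of cultures given vehicle only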; settings: S. cerevisiae sgs1 mgt1 strain, hits give high values
In short: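 Compounds are added to genetically altered yeast, and growth is compared with cultures given vehicle alone to give percent inhibition.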

[4] = NCI Yeast Anticancer Drug Screen. Data for the cln2 rad14 strain (AID 165);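 note: 0% = growth equal to vehicle treated cultures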; settings: S. cerevisiae cln2 rad14 strain, hits give high values
In short: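 Yeast carrying cln2 and rad14 alterations (cell cycle control and DNA damage repair) were exposed to compounds. Growth inhibition was measured against vehicle-treated controls.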

[5] = NCI Yeast Anticancer Drug Screen. Data for the bub3 strain (AID 167); settings: S. cerevisiae bub3 mutant strain, hits give high values
In short: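 Readout: yeast growth inhibition, expressed relative to vehicle-only wells. The test organism is a mutant strain from a panel with lesions in DNA repair or checkpoint genes.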

[6] = NCI Yeast Anticancer Drug Screen. Data for the mlh1 rad18 strain (AID 175); settings: S. cerevisiae mlh1 rad18 strain growth inhibition, hits give high values
In short: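 Growth inhibition of the yeast strain was measured after compound exposure and expressed relative to vehicle-treated controls. The strain carries defined defects in DNA damage repair.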

[7] = at 5.0 µM (retest, dose inferred, filed as 0.5)
[8] = at 50.0 µM (retest, dose inferred, filed as 5.0)

Measured: growth inhibition

NNc1ccc(Br)cc1
inactive: [4]; [7] 47% | [6]; [7] 33%
active: [1]; [7] 83% | [1]; [8] 98% | [1]; at 50.0 µM 90.3% | [2]; [7] 83% | [2]; [8] 98% | [2]; at 50.0 µM 92.2% | [3]; [7] 96% | [3]; [8] 99% | [3]; at 50.0 µM 92.7% | [4]; [8] 98% | [4]; at 50.0 µM 90.5% | [5]; [7] 98% | [5]; [8] 96% | [5]; at 50.0 µM 91% | [6]; [8] 100% | [6]; at 50.0 µM 89.7%

O=C1CC(=Nc2ccc([N+](=O)[O-])cc2)NN1c1c(Cl)cc(Cl)cc1Cl
active: [1]; at 50.0 µM 90.7% | [2]; at 50.0 µM 92% | [3]; [8] 96% | [3]; at 50.0 µM 92.7% | [4]; at 50.0 µM 89.4% | [5]; [8] 95% | [5]; at 50.0 µM 91.7% | [6]; [8] 89% | [6]; at 50.0 µM 89.5%
inactive: [1]; [7] -20% | [1]; [8] 47% | [2]; [7] -24% | [2]; [8] 69% | [3]; [7] -15% | [4]; [7] -15% | [4]; [8] 57% | [5]; [7] -24% | [6]; [7] -65%

c1ccc2cc3nc4ccccc4nc3cc2c1
active: [1]; [8] 82% | [1]; at 50.0 µM 87.9% | [4]; at 50.0 µM 70.1% | [6]; at 50.0 µM 73%
inactive: [1]; [7] 44% | [2]; [7] 21% | [2]; [8] 38% | [2]; at 50.0 µM 51.4% | [3]; [7] 13% | [3]; [8] 22% | [3]; at 50.0 µM 20.9% | [4]; [7] 15% | [4]; [8] 38% | [5]; [7] 42% | [5]; [8] 57% | [5]; at 50.0 µM 68.3% | [6]; [7] 25% | [6]; [8] 58%

Cc1cc(NCCCCCCCCCC[n+]2c(C)cc(N)c3ccccc32)c2ccccc2n1
active: [1]; [7] 71% | [1]; [8] 99% | [1]; at 50.0 µM 89.8% | [2]; [7] 94% | [2]; [8] 99% | [2]; at 50.0 µM 92.2% | [3]; [7] 97% | [3]; [8] 99% | [3]; at 50.0 µM 91.5% | [4]; [7] 95% | [4]; [8] 99% | [4]; at 50.0 µM 90% | [5]; [7] 96% | [5]; [8] 99% | [5]; at 50.0 µM 90.9% | [6]; [7] 95% | [6]; [8] 99% | [6]; at 50.0 µM 90.6%

c1ccc(-c2n[nH]c3c4ccccc4c4ccccc4c23)cc1
inactive: [1]; [7] 19% | [2]; [7] 16% | [3]; [7] 34% | [4]; [7] 5% | [5]; [7] 13% | [6]; [7] 62%
active: [1]; [8] 92% | [1]; at 50.0 µM 93.8% | [2]; [8] 98% | [2]; at 50.0 µM 95% | [3]; [8] 97% | [3]; at 50.0 µM 94.2% | [4]; [8] 94% | [4]; at 50.0 µM 93.4% | [5]; [8] 95% | [5]; at 50.0 µM 95% | [6]; [8] 96% | [6]; at 50.0 µM 95%

CC(=O)NCCN(C)C
inactive: [1]; [7] 2% | [1]; [8] -1% | [2]; [7] 2% | [2]; [8] -4% | [3]; [7] 6% | [3]; [8] -1% | [4]; [7] -2% | [4]; [8] -3% | [5]; [7] -3% | [5]; [8] 0% | [6]; [7] 4% | [6]; [8] 4%
active: [1]; at 50.0 µM 93.5% | [2]; at 50.0 µM 97% | [3]; at 50.0 µM 84.1% | [4]; at 50.0 µM 85.7% | [5]; at 50.0 µM 92.5% | [6]; at 50.0 µM 88.8%

CCOC(=O)C1=C(C)NC(C)=C(C(=O)OCC)C1c1c(-c2ccccc2)noc1C
inactive: [1]; [7] 23% | [1]; at 50.0 µM 6.6% | [2]; [7] 7% | [2]; [8] 62% | [2]; at 50.0 µM -2.3% | [3]; [7] 18% | [3]; [8] 69% | [3]; at 50.0 µM 2.2% | [4]; [7] 0% | [4]; [8] 40% | [4]; at 50.0 µM -3.5% | [5]; [7] 1% | [5]; at 50.0 µM 0.85% | [6]; [7] 2% | [6]; [8] 61% | [6]; at 50.0 µM 11.9%
active: [1]; [8] 84% | [5]; [8] 70%

CS/C(C#N)=C(\C#N)SC
inactive: [1]; [7] 10% | [2]; [7] 3% | [2]; [8] 27% | [2]; at 50.0 µM 16.3% | [3]; [7] 2% | [3]; [8] 23% | [3]; at 50.0 µM 67.6% | [4]; [7] 3% | [4]; [8] 12% | [4]; at 50.0 µM 23.6% | [5]; [7] 2% | [5]; [8] 59% | [5]; at 50.0 µM 53.1% | [6]; [7] 7% | [6]; [8] 35% | [6]; at 50.0 µM 43.5%
active: [1]; [8] 78% | [1]; at 50.0 µM 79.2%

COc1ccc2c(c1)C(=O)C[C@@H]1[C@](C)(C#N)CCC[C@]21C
inactive: [1]; [7] 3% | [1]; [8] 31% | [1]; at 50.0 µM 47.1% | [2]; [7] 3% | [2]; [8] 2% | [2]; at 50.0 µM -4.95% | [3]; [7] 3% | [3]; [8] 19% | [3]; at 50.0 µM 33.4% | [4]; [7] 5% | [4]; [8] 10% | [4]; at 50.0 µM -2.7% | [5]; [7] 5% | [5]; [8] 34% | [5]; at 50.0 µM 69.8% | [6]; [7] 7% | [6]; [8] 13% | [6]; at 50.0 µM 47.7%

S=c1sc2c(s1)SCCOCCOCCOCCS2
inactive: [1]; [7] -4% | [1]; [8] 3% | [1]; at 50.0 µM 29.3% | [2]; [7] 5% | [2]; [8] 7% | [2]; at 50.0 µM 0.95% | [3]; [7] -12% | [3]; [8] 5% | [3]; at 50.0 µM 30.6% | [4]; [7] 12% | [4]; [8] 8% | [4]; at 50.0 µM 31.1% | [5]; [7] 4% | [5]; [8] 36% | [5]; at 50.0 µM 22.2% | [6]; [7] -15% | [6]; [8] -13% | [6]; at 50.0 µM 23.4%

From PubChem BioAssay (NCI)
